± gives the standard deviation.
T1: HaloTag-ATRX ADD domain (163-292)
T1 chain: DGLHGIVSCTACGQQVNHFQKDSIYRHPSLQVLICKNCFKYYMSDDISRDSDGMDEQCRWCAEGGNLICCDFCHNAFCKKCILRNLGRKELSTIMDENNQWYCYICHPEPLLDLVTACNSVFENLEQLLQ


Biological target: T1, HaloTag-ATRX ADD domain (163-292)
Assay: peptide microarray binding signal (635 nm), min-max normalized on array (fraction of array maximum); higher = stronger binding
Conditions: peptide region: Unmod H2B variant; binder concentration: 50 nM
In short: (§1)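 An Axon GenePix 4000B scanned the arrays at 635 nm for signal and at 532 nm to catch misprints. Those arrays held histone 13-mer peptide–cellulose conjugates printed in triplicate on nitrocellulose with a Cy3 tracer, blocked overnight at 4°C and probed for 1 h at 4°C with biotin-labelled HaloTag reader fusions (10 nM to 1 μM) plus streptavidin-Alexa Fluor 647 or with rabbit histone antibodies (1:10,000 to 1:2,000) plus anti-rabbit Alexa 647. Each binding signal is a triplicate-spot mean intensity, scaled min-max within its library.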

Row | Binder | peptide microarray binding signal
1 | AMGIMNSFVNDIF [Unmod H2B variant A M G I M N S F V N D I F] | 0.0068 ± 0.00037
2 | DIFERIASEASRL [Unmod H2B variant D I F E R I A S E A S R L] | 0.00655 ± 0.00034
3 | KVLKQVHPDTGIS [Unmod H2B variant K V L K Q V H P D T G I S] | 0.00552 ± 0.00019
4 | DIFERIAGEASRL [Unmod H2B variant D I F E R I A G E A S R L] | 0.0112 ± 0.00018
5 | GISSKAMGIMNSF [Unmod H2B variant G I S S K A M G I M N S F] | 0.00856 ± 0.00082

Same assay, conditions: peptide region: Unmod H2B variant; binder concentration: 500 nM

Row | Binder | peptide microarray binding signal
6 | AMGIMNSFVNDIF [Unmod H2B variant A M G I M N S F V N D I F] | 0.0162 ± 0.0016
7 | DIFERIASEASRL [Unmod H2B variant D I F E R I A S E A S R L] | 0.00648 ± 0.00023
8 | KVLKQVHPDTGIS [Unmod H2B variant K V L K Q V H P D T G I S] | 0.00971 ± 0.0005
9 | DIFERIAGEASRL [Unmod H2B variant D I F E R I A G E A S R L] | 0.0406 ± 0.0012
10 | GISSKAMGIMNSF [Unmod H2B variant G I S S K A M G I M N S F] | 0.0227

Biological target: HaloTag-ING2 PHD (mouse Ing2 200-280)
Assay: as above
Conditions: peptide region: Unmod H2B variant; binder concentration: 10 nM
In short: as §1

Row | Binder | peptide microarray binding signal
11 | AMGIMNSFVNDIF [Unmod H2B variant A M G I M N S F V N D I F] | 0.0083 ± 0.00011
12 | DIFERIASEASRL [Unmod H2B variant D I F E R I A S E A S R L] | 0.00454 ± 0.00011
13 | KVLKQVHPDTGIS [Unmod H2B variant K V L K Q V H P D T G I S] | 0.00531 ± 0.00011
14 | DIFERIAGEASRL [Unmod H2B variant D I F E R I A G E A S R L] | 0.013 ± 0.00037
15 | GISSKAMGIMNSF [Unmod H2B variant G I S S K A M G I M N S F] | 0.00913 ± 0.00027

Same assay, conditions: peptide region: Unmod H2B variant; binder concentration: 100 nM

Row | Binder | peptide microarray binding signal
16 | AMGIMNSFVNDIF [Unmod H2B variant A M G I M N S F V N D I F] | 0.0126 ± 0.00023
17 | DIFERIASEASRL [Unmod H2B variant D I F E R I A S E A S R L] | 0.0142 ± 0.0098
18 | KVLKQVHPDTGIS [Unmod H2B variant K V L K Q V H P D T G I S] | 0.0101 ± 0.00011
19 | DIFERIAGEASRL [Unmod H2B variant D I F E R I A G E A S R L] | 0.0336 ± 0.00077
20 | GISSKAMGIMNSF [Unmod H2B variant G I S S K A M G I M N S F] | 0.0416 ± 0.0056

Biological target: anti-H3K4me3 antibody ab8580
Assay: as above
Conditions: peptide region: Unmod H2B variant; binder concentration: 1:2,000 dilution
In short: as §1

Row | Binder | peptide microarray binding signal
21 | AMGIMNSFVNDIF [Unmod H2B variant A M G I M N S F V N D I F] | 0.00362 ± 0.00022
22 | DIFERIASEASRL [Unmod H2B variant D I F E R I A S E A S R L] | 0.000793 ± 2.2e-05
23 | KVLKQVHPDTGIS [Unmod H2B variant K V L K Q V H P D T G I S] | 0.000755 ± 1.8e-05
24 | DIFERIAGEASRL [Unmod H2B variant D I F E R I A G E A S R L] | 0.00406 ± 0.00012
25 | GISSKAMGIMNSF [Unmod H2B variant G I S S K A M G I M N S F] | 0.00215 ± 0.00023

Same assay, conditions: peptide region: Unmod H2B variant; binder concentration: 1:10,000 dilution

Row | Binder | peptide microarray binding signal
26 | AMGIMNSFVNDIF [Unmod H2B variant A M G I M N S F V N D I F] | 0.00548 ± 0.00033
27 | DIFERIASEASRL [Unmod H2B variant D I F E R I A S E A S R L] | 0.00177 ± 2.9e-05
28 | KVLKQVHPDTGIS [Unmod H2B variant K V L K Q V H P D T G I S] | 0.001655 ± 1.6e-05
29 | DIFERIAGEASRL [Unmod H2B variant D I F E R I A G E A S R L] | 0.00548 ± 0.00027
30 | GISSKAMGIMNSF [Unmod H2B variant G I S S K A M G I M N S F] | 0.00348 ± 0.00045

Biological target: anti-H3K9me3 antibody ab8898
Assay: as above
Conditions: peptide region: Unmod H2B variant; binder concentration: 1:2,000 dilution
In short: as §1

Row | Binder | peptide microarray binding signal
31 | AMGIMNSFVNDIF [Unmod H2B variant A M G I M N S F V N D I F] | 0.00285 ± 0.0002
32 | DIFERIASEASRL [Unmod H2B variant D I F E R I A S E A S R L] | 0.000453 ± 1.5e-05
33 | KVLKQVHPDTGIS [Unmod H2B variant K V L K Q V H P D T G I S] | 0.000483 ± 2.8e-05
34 | DIFERIAGEASRL [Unmod H2B variant D I F E R I A G E A S R L] | 0.00234 ± 0.00013
35 | GISSKAMGIMNSF [Unmod H2B variant G I S S K A M G I M N S F] | 0.000695 ± 1.2e-05

Same assay, conditions: peptide region: Unmod H2B variant; binder concentration: 1:10,000 dilution

Row | Binder | peptide microarray binding signal
36 | AMGIMNSFVNDIF [Unmod H2B variant A M G I M N S F V N D I F] | 0.00311 ± 5.3e-05
37 | DIFERIASEASRL [Unmod H2B variant D I F E R I A S E A S R L] | 0.001211 ± 1.2e-05
38 | KVLKQVHPDTGIS [Unmod H2B variant K V L K Q V H P D T G I S] | 0.00346 ± 0.0011
39 | DIFERIAGEASRL [Unmod H2B variant D I F E R I A G E A S R L] | 0.003113 ± 2.6e-05
40 | GISSKAMGIMNSF [Unmod H2B variant G I S S K A M G I M N S F] | 0.0011 ± 1.1e-05
